Drawing on PubChem BioAssay AID932 (The Scripps Research Institute Molecular Screening Center, 2007), this text covers activation (% of control) for 57 molecules.

About 5,100 (2.5%) of roughly 200,000 compounds were called active.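 The calls were made as follows: active = activation above the screen-wide mean activation plus 3 SD (cut at about 130% in these data); inactive = the rest.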 The full list was thinned out, with actives kept by preference.

The experiment can be described thus: potentiators of IFN-gamma driven STAT1 reporter – cell-based, HTS, luciferase reporter, primary screen (AID 932).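 Also: raw ratio to IFN-gamma control signal so 100% means no change and 0% no light.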 The conditions noted are these: NIH 3T3 STAT1-luciferase reporter, luminescence, at 5.5 µM, stronger effect = higher value, 100% = IFN-gamma alone, no compound. In general terms: Reporter assays use an easily measured gene product as a stand-in for the process of interest.
`Cc1ccc(C)c(NC(=S)NNC(=O)c2csc(C)c2)c1`: the activation (% of control) is 97.8% (inactive).
In the case of `N=c1c2c(-c3ccccc3)c(-c3ccccc3)n(Cc3ccccc3)c2ncn1CCCO`, the activation (% of control) was 102% (inactive).
Next, `CC(C)c1ccc(Nc2ncccc2C#N)cc1`: 135% (active); `CC(=O)c1cc(C#N)c(SCC(=O)Nc2nccs2)nc1C`: 108% (inactive).
With `N/C(=N\OC(=O)CC1CCCCC1)c1ccccc1`, the activation (% of control) is 116% (inactive).
Turning to `CN1C(=O)/C(=C/C=C2\SCCN2C)OC1=S`, the activation (% of control) is 158% (active).
To `CCCc1c(C)nc2c(Br)cccc2c1Cl` belongs 97.5% (inactive); to `CC(=O)c1cc(C#N)c(SCC(=O)C(C)(C)C)nc1C`, 140% (active).
On to `CC(=O)Nc1ccc(S(=O)(=O)NC2(C(F)(F)F)C(=O)Nc3c2c(=O)[nH]c(=O)n3Cc2ccccc2)cc1` (configuration not stated), for which the activation (% of control) was 108% (inactive).
To `Cn1c(=O)c2c(ncn2CC(=O)N/N=C/c2cn[nH]c2-c2ccc(F)cc2)n(C)c1=O` belongs 109% (inactive); to `CC(C)c1nc(CNC(=O)CC2C(=O)NCCN2Cc2ccoc2)cs1` (configuration not stated), 101% (inactive); to `CN(C)CCN=c1cc(-c2ccccc2)oc2ccc(Cl)cc12`, 148% (active).
Take `COc1ccc(OCC(=O)NNC(=O)c2cccc(C)c2)cc1`: the activation (% of control) was 103% (inactive).
With `CCNC(=O)c1ccc(OCC(=O)Nc2ccc(F)cc2)c(OC)c1`, the activation (% of control) is 105% (inactive).
As for `CC(=O)Nc1cccc(-c2cnc3ccccc3n2)c1`, the activation (% of control) is 159% (active).
To `COc1ccc(C(=O)Nc2ccc(S(=O)(=O)Nc3onc(C)c3C)cc2)cc1OC` belongs 104% (inactive).
For the molecule `CN1C(=O)c2ccc(NC(=O)C3CCCCC3)cc2C1=O`, the activation (% of control) is 99.6% (inactive).
To `O=C(COC(=O)/C=C/c1nc2ccccc2s1)Nc1ccccc1Oc1ccccc1` belongs 95.5% (inactive); to `COc1cccc(/C=C/C(=O)Nc2ccc3c(c2)OCCO3)c1`, 129% (active); to `c1ccc(-c2[nH]ncc2-c2nc3ccccc3[nH]2)cc1`, 89.6% (inactive).
To `Cc1ccc(-c2csc(NC(=O)c3cccs3)n2)cc1` belongs 123% (inactive); to `COc1ccc(N2CCN(C(=O)COc3ccc4c(C)cc(=O)oc4c3)CC2)cc1`, 93.8% (inactive); to `CCNc1nc(-c2cc3ccccc3o2)cs1`, 176% (active).
Next, `O=C(CC12CC3CC(CC(C3)C1)C2)NCc1ccco1`: 97.2% (inactive).
With `CC(=O)Nc1ccc(CN2CCN(Cc3ccc(F)c(F)c3)C(CCO)C2)cc1` (configuration not stated), the activation (% of control) is 100% (inactive).
As to `COc1ccc(C2COC(=O)C2=N)c(NC(=O)c2ccccc2)c1` (configuration not stated), the activation (% of control) was 107% (inactive).
Regarding `C=CCNC(=O)/C=C/c1ccc(C(C)C)cc1`, the activation (% of control) was 120% (inactive).
To `S=C(Nc1cccc(Br)c1)N1CCn2cccc2C1c1cccnc1` (configuration not stated) belongs 90.5% (inactive).
Next, `Cc1ccccc1N(C(=O)Cc1cccs1)C(C(=O)NC1CCCCC1)c1cn(C)nc1C` (configuration not stated): 96.2% (inactive); `CN(C(=O)CSc1nncc2ccccc12)C1CCCCC1`: 131% (active).
Next, `Cc1nc([N+](=O)[O-])cn1CC(=O)Nc1ccc2c(c1)OCO2`: 101% (inactive); `CC(/C=N/NC(=O)c1cc(-c2ccc3ccccc3c2)n[nH]1)=C\c1ccco1`: 131% (active); `O=C(Nc1ccc(Br)cn1)c1ccc([N+](=O)[O-])o1`: 108% (inactive).
`O=C(CSc1nnc2ccc(-c3ccncc3)nn12)N1CCCCC1`: the activation (% of control) was 95.3% (inactive).
Next, `Cc1occc1C(=O)NNC(=S)NCC(C)C`: 102% (inactive); `C/C=C/c1ccc(OCCCCN2CCC(C)CC2)c(OC)c1`: 98.3% (inactive); `Cc1ccc(NC(=O)CSc2nnc(COc3ccccc3C)o2)cc1`: 103% (inactive).
To `CCC(C)(NC(=O)c1ccccn1)C(=O)NC1CCCCC1` (configuration not stated) belongs 95.5% (inactive); to `CN(C)S(=O)(=O)Oc1ccccc1C(=O)Nc1ccccc1Cl`, 91.9% (inactive); to `CCOC(=O)c1cccc(NC(=O)CCOc2ccccc2)c1`, 97.3% (inactive).
Next, `Cc1cc(Oc2ccccc2)nc(N2CCOCC2)n1`: 100% (inactive); `O=C(NCc1cn2ccsc2n1)Nc1ccc(Cl)cc1`: 102% (inactive).
Turning to `COc1ccccc1NC(=O)C1=C(C)NC(=O)NC1c1ccc(C)s1` (configuration not stated), the activation (% of control) is 99.8% (inactive).
Next, `Cc1ccc(Oc2cnn(-c3ccccc3)c(=O)c2Br)cc1`: 108% (inactive).
To `CN(NC(=O)C1CC(=O)N(c2ccccc2)C1)C1=NS(=O)(=O)c2ccccc21` (configuration not stated) belongs 97.3% (inactive).
Next, `Cc1ccc(C)c(-n2ccnc2SCC(N)=O)c1`: 102% (inactive); `C(=N\Nc1ccc2ccccc2n1)/c1ccc2c(c1)OCO2`: 35.8% (inactive).
With `CC(OC(=O)CNS(=O)(=O)/C=C/c1ccccc1)C(=O)Nc1ccc(S(=O)(=O)N2CCCC2)cc1` (configuration not stated), the activation (% of control) was 89% (inactive).
As to `C/C(=N\NS(=O)(=O)c1ccc(Br)cc1)c1cccs1`, the activation (% of control) is 95.4% (inactive).
Turning to `Cc1ccc(NC(=S)N(CCN2CCCCC2)Cc2ccco2)cc1C`, the activation (% of control) was 98% (inactive).
Next, `COc1ccc(CNC(=O)CN2CCC(n3nnc4cc(F)ccc43)CC2)cc1`: 88.1% (inactive); `CCOC(=O)C1(Cc2ccccc2C(F)(F)F)CCN(C(=O)c2cc(C)n(C)n2)CC1`: 131% (active); `Cc1noc(C)c1CCC(=O)O`: 95.1% (inactive).
Next, `O=C(c1ccc2c(c1)N(Cc1ccc(F)cc1)C(=O)c1ccccc1S2(=O)=O)N1CCN(c2ccccn2)CC1`: 97.5% (inactive); `CCc1nc(Nc2ccc3nccnc3c2)c2oc3ccccc3c2n1`: 98.2% (inactive).
To `CCN(CC(=O)NCc1cccs1)S(=O)(=O)c1ccc(NC(C)=O)cc1` belongs 104% (inactive).
As to `COc1ccc(OC)c(N=Cc2c(O)[nH]c3ccccc23)c1`, the activation (% of control) is 115% (inactive).
